# PubChem BioAssay AID588398 (Broad Institute, 2011)
# In all, about 1,200 compounds went through this assay and about 110 (9.2%) were called active. Inconclusive results (about 8%) are left out. These entries were drawn from the full list. Entries with a potency or affinity are not part of this list. Unmarked numbers belong to inactive results.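 Rule for the calls: active = pathway reporter half-maximal dose under half the control reporter's, or control reporter unaffected while pathway reporter is inhibited; inconclusive = either signal flat at 30 to 70% inhibition or poorly fitted; inactive = the rest.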
# Assay: LMP1 TES1 pathway selectivity over dsRED control – imaging, HEK293T, dual-color eGFP/dsRED, cherry-picks, selectivity assay for LMP1 NF-kB inhibitor project, dose response (AID 588398);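 note: 0% = median of neutral control wells and -100% = median of MG132 positive control wells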
# Conditions: 48 h; HEK293T Tet-On dsRED counter-screen channel, at 19.5 µM (top of the series); activity change, negative = inhibition: at the top concentration
Compound,"activity change, negative = inhibition",outcome
COc1cc(/C=N/NC(=S)Nc2cccc(C(=O)O)c2)ccc1O,4.99%,
O=C(Nc1ccc(C(=O)N2CCOCC2)cc1)Nc1cccc(C(F)(F)F)c1,-84.7%,
O=C(NC1=NCCS1)c1cc2ccccc2o1,-20.6%,
COc1cc2c(cc1OC)-c1cc(Nc3ccc4c(c3)OCCO4)nc(=O)n1CC2,3.53%,
COc1ccccc1-n1c(-c2ccccc2)n[nH]c1=S,-2.33%,
COc1ccc(N/N=C/c2c(C(=O)O)ccc3ccccc23)cc1,-82.7%,
COc1ccc(/C(CC2OC(=O)c3ccccc32)=N\NC(N)=O)cc1 (centres undefined),9.72%,
COc1ccccc1C=NN=Cc1ccccc1O,11.8%,
O=C(Nc1ccc(F)c(F)c1)C1CCCCC1,-0.709%,
CCCSc1ccc([C@@H]2[C@H]3C(=O)N(C)C(=O)[C@H]3[C@]3(C(=O)OC)CCCN23)cc1OC,2.29%,
CC[C@]1(C(=O)OC)[C@H]2C(=O)N(Cc3ccccc3)C(=O)[C@H]2[C@H]2CN=C(SCc3ccc(Cl)cc3)N21,-97.1%,
COc1ccc(-n2c(C)c(C(C)=O)c3cc(OC(C)=O)ccc32)cc1,-87.7%,
O=C(C1CCCCC1)N1CCN(c2ccnc3cc(Cl)ccc23)CC1,-8.83%,
COc1ccc(S(=O)(=O)N2CCC(C(=O)NC3CC3)CC2)cc1OC,2.11%,
C[n+]1c2n(c3ccccc31)N=C(c1cc(C(C)(C)C)c(O)c(C(C)(C)C)c1)CS2,-79%,
CC(=NNc1nc2ccccc2s1)c1ncccn1,-99.9%,
CC(=NNc1nc2ccccc2o1)c1ncccn1,-91.1%,
Brc1cccc(-c2cnco2)c1,18.5%,
COc1ccc(NC(=O)Cn2nnc(C(=O)NCc3ccccc3)c2N)c(OC)c1,114%,
COc1ccccc1NC(=O)C(=O)N/N=C(\C)CC(=O)Nc1ccccc1C(F)(F)F,7.02%,
COC(=O)c1cccc(COC(=O)c2ccccc2NC(=O)c2ccco2)c1,0.293%,
Cn1c(=O)c2c(nc(NCc3ccco3)n2C/C=C/c2ccccc2)n(C)c1=O,-18.9%,
O=C(CCS(=O)(=O)c1ccccc1)Nc1nccs1,-25.5%,
Oc1c(N=NC(=S)Nc2ccccc2F)c2ccccc2n1Cc1cccc(Cl)c1,19.5%,
CCCCCCNC(=O)O[C@]12C[C@@H](C(=O)OC)[C@@H](C(=O)OC)C[C@@]1(O)CN(S(=O)(=O)c1ccc(C)cc1)C2,-4.81%,
CCN1CCN(Cc2ccc(NC(=O)c3ccc(C)c(NC(=O)c4ccno4)c3)cc2C(F)(F)F)CC1,,inactive

Compound,"activity change, negative = inhibition",outcome
Oc1c(N=NC(=S)Nc2ccccc2F)c2ccccc2n1Cc1ccc(F)cc1,11.3%,
CCCN(CC)c1ncnc2[nH]ncc12,-85.4%,
Cc1ccccc1-n1nc(C)c2cc(C(=O)NC3CC3)sc21,16.1%,
Cc1ccc(N2C(=O)c3ccccc3C2Nc2cccnc2)nc1 (centres undefined),10.4%,
O=C(c1ccc(C#CC2(O)CCCCC2)cc1)N1CCN(C(c2ccccc2)c2ccccc2)CC1,-14.9%,
COc1ccc(C(c2c(C)n(C)n(-c3ccccc3)c2=O)c2c(C)n(C)n(-c3ccccc3)c2=O)c(OC)c1OC,6.3%,
Cc1ccccc1C(=O)NC(=S)Nc1ccc(N2CCN(C(=O)c3ccccc3)CC2)cc1,3.02%,
COc1cccc(/C=N\NC(=O)c2ccc(C)nc2)c1,1.79%,
O=C(N/N=C/c1c(O)ccc2ccccc12)c1cccnc1,-94.7%,
CC(CN1CCCCC1)OC(=O)c1ccc2c(c1)OCO2 (centres undefined),-1.2%,
N=C1S/C(=C\c2ccccc2)C(=O)N1c1ccc(F)cc1,5.19%,
CN(C)S(=O)(=O)c1cccc(NC(=O)c2n[nH]c(=O)c3ccccc23)c1,7.35%,
O=[N+]([O-])c1cccc(-c2ccc(/C=N/Nc3nc(N4CCCCC4)nc(N4CCCCC4)n3)o2)c1,41.5%,
Cc1c(NC(=O)c2cc(-c3cccs3)nc3ccccc23)c(=O)n(-c2ccccc2)n1C,26.4%,
Cc1ccc(-c2cc(C(=O)N/N=C/C=C/c3ccco3)c3ccccc3n2)cc1C,79.6%,
CCOc1ccc(-c2cc(C(=O)N/N=C/c3ccc(O)cc3)c3ccccc3n2)cc1,112%,
O=C(COC(=O)c1ccc(S(=O)(=O)NCc2ccco2)cc1)Nc1ccc(Cl)cn1,12.5%,
CCOC(=O)/C=C(\C)Sc1cc(=O)oc2ccccc12,-97.8%,
COc1ccc([C@H]2N[C@]3(CCCN(Cc4ccco4)C3=O)[C@H]3C(=O)N(Cc4ccccc4)C(=O)[C@@H]23)cc1,0.261%,
Cc1ccc(NC(=O)NNS(=O)(=O)c2ccc(Br)cc2)cc1,-10.6%,
CCN(Cc1ccncc1)C(=O)CCc1ccccc1,29.2%,
Cc1c(/C(O)=C2/C(=O)C(=O)N(CCN3CCOCC3)C2c2ccccn2)cnn1-c1ccccc1 (centres undefined),0.373%,
COC(=O)CCCC[C@@H]1SC[C@@H](NC(=O)OC)[C@@H]1NC(=O)OC,19.4%,
CN=C1S/C(=C\c2ccc(O)c(Br)c2)C(=O)N1C,7.27%,
C#CCN(C[C@@H]1[C@@H](OC(=O)NCC2CCCCC2)[C@@H](OC(=O)NCC2CCCCC2)Cn2c(=O)ccc(=O)n21)S(=O)(=O)c1ccc(C)cc1,-99.9%,
O=C(NOCc1ccccc1)c1ccc(Cl)cc1Cl,-18%,

Compound,"activity change, negative = inhibition",outcome
S=C(NCC1CCCCC1)Nc1ccc(Oc2ccccc2)cc1,14.5%,
COc1ccc(C(=O)CN(CCC(=O)O)S(=O)(=O)c2ccc([N+](=O)[O-])cc2)cc1,1.46%,
CCN(CC(=O)NCc1ccc(F)cc1)CC(=O)Nc1cc(S(=O)(=O)N(C)C)ccc1C,-15.9%,
O=C(Nc1ccc(N2CCOCC2)cc1)c1cn2ccccc2n1,-2.87%,
Cc1sc2ncnc(N3CCC(C(=O)Nc4ccccc4C(C)(C)C)CC3)c2c1C,-6.18%,
C=CCn1c(O)c(N=NC(=S)Nc2ccccc2C)c2cc(S(=O)(=O)N3CCOCC3)ccc21,43.7%,
Cc1cccc(NC(=S)N=Nc2c(O)n(C)c3ccc(S(=O)(=O)N4CCOCC4)cc23)c1,20.2%,
CN1C(=O)C(CC(=O)NC2CCCCC2)SC1=Nc1ccccc1 (centres undefined),-4.39%,
COc1ccc(-c2ccc3c(c2)S(=O)(=O)c2cccc(C(=O)NCc4cc(C)oc4C(F)(F)F)c2C3=O)cc1OC,6.54%,
Cc1ccc(C(=O)Nc2cccc(C(F)(F)F)c2)cc1NC(=O)c1ccno1,,inactive
COc1cccc(C(=O)Nc2nc3ccccc3[nH]2)c1,31.9%,
CCOc1ccc(/C=N/Nc2cc(N3CCOCC3)ncn2)c(O)c1,-12.3%,
Cn1cccc1CC(=O)NNC(=S)Nc1ccccc1Cl,-1.27%,
COC(=O)C1=C(C)N(CCCC(=O)O)C(=O)NC1c1cccc(Cl)c1Cl (centres undefined),-6.66%,
COc1cc2cc(C(=O)N3CCN(c4ccccc4OC)CC3)[nH]c2cc1OC,0.636%,
O=C(Nc1cccc(C(=O)O)c1)Nc1ccccc1Cl,25.4%,
CCN(C(=O)c1cccc(NC(=O)c2ccccc2)c1)C1CCCCC1,56.7%,
N=c1c(-c2nc3ccccc3[nH]2)cc(C(=O)c2cccs2)nn1-c1ccccc1,18.5%,
CCCCCC(=O)N1CCN(c2ccc(C(C)=O)cc2F)CC1,12.2%,
Cc1ccc(-c2csc(=Nc3cccnc3)n2CCCn2ccnc2)cc1C,-85.9%,
COc1cc(/C=C(\C#N)c2ccccn2)ccc1OCc1ccccc1Cl,9.75%,
Cc1cc(/C=C2\Cc3ccccc3C2=O)c(C)n1-c1ccccc1,30.7%,
CCCCNC(=S)Nc1ccc([N+](=O)[O-])cc1,-9.38%,
CC(=O)NC(CCS(C)(=O)=O)C(=O)Nc1ccc(Cl)c(Cl)c1 (centres undefined),-4.89%,
C=C1C(=O)C2=CC1CCC(=O)C1(C)CCC(OC(C)=O)C(C)(C)C1CC2O (centres undefined),-98.8%,
O=C(NCC1CCOCC1)c1ccc(OC2CCN(Cc3ccccn3)CC2)cc1,14.1%,

Compound,"activity change, negative = inhibition",outcome
CCc1ccc(/C=N/NC(=O)c2ccccn2)cc1,-0.532%,
Cc1ccsc1-c1nc(CSCC(=O)N2CCN(c3ccccc3)CC2)c(C)o1,44.4%,
CCCSc1nc2cc(S(=O)(=O)N3CCOCC3)ccc2n1CC,19.4%,
CC(C)OCCCNC(=O)C1CCC(CNS(=O)(=O)c2ccccc2)CC1 (centres undefined),-9.46%,
NC1=NC(=O)NC1(c1ccccc1)c1ccccc1,2.06%,
Cc1cc(=S)[nH]c2ccccc12,3.44%,
CCOCCCn1c(=S)[nH]c2ncccc2c1=O,-10.1%,
C=CCn1c(O)c(N=NC(=S)Nc2cccc(C)c2)c2ccccc21,18.7%,
Cn1nc(-c2ccc(N3CCOCC3)c(NS(=O)(=O)c3ccccc3)c2)c2ccccc2c1=O,24.4%,
CCN(CC)c1ccc(/C=N/NC(=O)c2ccc3nc[nH]c3c2)c(O)c1,-65.3%,
C(=N\Nc1nc2ccccc2[nH]1)/c1cccc2nccnc12,30.3%,
COc1cccc(/C=N/Nc2nc3ccccc3[nH]2)c1O,-89.9%,
CCN(CC)S(=O)(=O)c1ccc(N/N=C/c2ccc(O)cc2O)nc1,-89.9%,
Cc1ccc(/C=C/c2nc3ccccc3c(=O)[nH]2)cc1,-9.47%,
CCN(CC)c1ccc(NC(=O)c2cccc(F)c2)c(C)c1,163%,
Cc1cc(C)cc(C(=O)NCCC(=O)NCc2cc(=O)n(C)c(=O)n2C)c1,15.2%,
O=C(CSc1nnc(-c2cccc(S(=O)(=O)N3CCOCC3)c2)n1C1CCCCCC1)NCc1ccccc1,20.6%,
CN(C)CC(C)(C)CNS(=O)(=O)c1ccc(OC(F)(F)F)cc1,13.2%,
COc1ccc2[nH]c3c(=O)n(CCCCC(=O)N4CCC(C(N)=O)CC4)c(=S)[nH]c3c2c1,21.2%,
COc1ccc2cc(C(N)=O)/c(=N\NC(=O)c3ccccc3)oc2c1,-14.7%,
CN(C)/C=C/C(=O)c1ccc2noc(-c3ccccc3)c2c1,-15.5%,
N#Cc1c(NC(=O)CCCC(=O)O)sc2c1CCCCC2,9.82%,
CC(C)[C@H](N[C@@H](C)c1ccccc1)c1c(O)ccc2ccccc12,-4.13%,
CC(=O)c1c(C)[nH]c(C(=O)Nc2ccc(C)cn2)c1C,39.2%,
COc1ccc(Nc2oc(COc3ccccc3OC)nc2C#N)cc1,20.2%,
COc1cc2nc(NC(=O)c3ccco3)sc(=O)c2cc1OC,-12.1%,
